# Assay results reported in PubChem BioAssay.
# “And” between values parts separate entries of the source, which are not always exact repeats. Identical values can stand only once. A structure can be active in one record and inactive in another. The source made the active and inactive calls.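 How the source made its calls, unless noted: active means inhibition at or above 50% relative to wild type and mutant plate controls; inactive means inhibition below 50%.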
# How the values were obtained:
# [1] = inhibitors of TNFa-induced NFkB p65 translocation, primary screen, imaging, HUVEC, MLSMR starter and 10KST1 sets (AID 438;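 active means inhibition above 20% together with a positive visual image hit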;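 further: compound added about 3h40 before a 20 min TNFalpha stimulation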;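 on inhibition: signal is the nuclear over cytoplasmic p65 intensity ratio per well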); settings: HUVEC TNFa-induced p65 nuclear translocation; cell count: measured here: nuclei count (cytotoxicity indicator), at 2.08 µM; inhibition: at 2 µM, stronger effect = higher value, 0% TNFa-plus-vehicle, 100% no-TNFa wells
# [2] = reduction of polyQ htt aggregates in cells – imaging, exon1htt(103Q)mCFP cells, high-content imaging, primary screen (AID 483;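 active means visual image review flags a hit and inhibition of aggregation exceeds 20%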;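 further: compound exposure lasted 3 days before fixation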;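 on nuclei count: percent of the per-plate median nuclei count of sample wells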); settings: exon1htt(103Q)mCFP cell line, aggregate imaging, at 2 µM; inhibition of aggregation: stronger effect = higher value; nuclei count: measured here: cell count, toxicity
# [3] = endothelial E-selectin expression blockers – imaging, HUVEC, immunofluorescence, MLSMR starter and 10KST1 sets, primary screen (AID 487;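 active means visually confirmed hit in the image check and inhibition above 20%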;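 on inhibition: signal is fraction of cell area covered by stained E-selectin grains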;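 on nuclei count: 100% = median nuclei count of all wells on the same plate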); settings: HUVEC TNFalpha-induced E-selectin immunofluorescence imaging, at 2 µM; inhibition: stronger effect = higher value; nuclei count: measured here: cell number, toxicity
# [4] = Primary imaging screen for DUSP6 inhibitors that restore phospho-Erk in transfected HeLa cells, chemical complementation (AID 609;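 active means compounds giving at least 50% inhibition in the cell-based MKP-3 phosphatase rescue imaging test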;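 on inhibition: phospho-Erk level distribution per well compared with pooled transfected vehicle control wells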); settings: HeLa MKP-3 transfected, phospho-Erk imaging KS statistic, at 10 µM, cells stimulated with TPA for 15 min
# [5] = target: Dual specificity protein phosphatase 6 (Homo sapiens) (UniProt Q16828); experiment: as above; settings: HeLa MKP-3 transfected, phospho-Erk imaging KS statistic; at 10 µM; stronger effect = higher value; cells stimulated with TPA for 15 min
# [6] = target: Voltage-gated potassium channel subunit beta-2 (Rattus norvegicus) (UniProt P62483); experiment: inhibitors of rat Kvbeta2 reductase activity – biochemical, NADPH fluorescence, primary screen (AID 622;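 active means fluorescence slope higher than the sample average by over 3 SD, cut at about -0.22 in these data, passing the limit was not always enough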;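 further: slope of raw intensity against log time taken from 70 to 1610 s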); settings: recombinant KvBeta, 4-cyanobenzaldehyde reduction, at 10 µM, stronger effect = higher value
# [7] = target: Voltage-gated potassium channel subunit beta-2 (Rattus norvegicus) (UniProt P62483); experiment: enhancers of rat Kvbeta2 NADPH turnover – biochemical, NADPH fluorescence, primary screen (AID 623;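 active means NADPH fluorescence slope more negative than the mean of all samples by about 3 SD, 99.7% confidence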;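 further: fluorescence intensity change per second fitted from 20 to 320 s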); settings: Recombinant KvBeta, NADPH fluorescence decrease slope, 10 min; at 10 µM; stronger effect = lower value
# [8] = target: Alpha-2C adrenergic receptor (Homo sapiens) (UniProt P18825); experiment: compounds altering alpha2C-coupled GIRK flux – cell-based, HEK293 alpha2C/GIRK1/2, thallium flux, primary screen (AID 624;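 active means fluorescence slope after compound addition differing from the mean of all screened samples at 99.7% confidence, in either direction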;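 further: slope of fluorescence ratio to pre-addition baseline per second over 15 to 24 s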); settings: thallium flux BTC fluorescence, at 10 µM, actives lie on both sides
# [9] = inhibitors of larval lipid processing in zebrafish, primary screen, whole organism, PED6 fluorescence, gall bladder and intestine (AID 686;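 active means a full or partial loss of lipid-probe fluorescence in the fish gall bladder, intestine or both, judged by eye; inactive means no fluorescence loss, or compound toxic to the fish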;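 further: larvae 5 to 7 days old with five fish per well; signal comes from phospholipase A2 cleavage of quenched PED6 carried via bile; overnight exposure to compound and PED6 before scoring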); settings: Zebrafish larvae PED6 lipid processing, fluorescence scoring; screened at 20 µM (by protocol)
# [10] = loss of swimming-algae plug formation – whole organism, Chlamydomonas reinhardtii, WT vs cilia-less mutant, absorbance, 96-well, primary screen (AID 463189); settings: Chlamydomonas reinhardtii gravitaxis, OD600 absorbance, 2 days; at 10 µM; stronger effect = higher value;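 further: 0% = wild type cc124 cells in DMSO and 100% = ciliumless bld1 mutant cells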
# [11] = blockers of RIG-like receptor reporter activation – cell-based, Sendai virus stimulus, luciferase, 10K MLSCN set, TLR/RLR signaling modifier project, primary screen (AID 602276;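 active means inhibition at or above 50% at 10 µM; inactive means inhibition below 50%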;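 further: firefly luciferase from ISG56 promoter only with Renilla not read in this screen; 0% = Sendai virus plus DMSO and 100% = medium plus DMSO without virus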); settings: HEK293 RL24 IRF3 luciferase reporter, at 10 µM, stronger effect = higher value
# [12] = TLR3 IRF3 reporter activation blockers – cell-based, poly I:C stimulus, luciferase, 10K MLSCN set, primary screen (AID 602277;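 active means inhibition of the reporter signal at or above 50%; inactive means inhibition below 50%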); settings: HEK293-TLR3 RL24 IRF3 luciferase reporter, at 10 µM, stronger effect = higher value
# [13] = measured here: cell density z-score
# [14] = measured here: nuclear c-Myc green intensity z-score
# [15] = measured here: nuclear pErk red intensity z-score, stronger effect = higher value
# Voltage-gated potassium channel subunit beta-2 (Rattus norvegicus), sequence (P62483 whole entry, looked up): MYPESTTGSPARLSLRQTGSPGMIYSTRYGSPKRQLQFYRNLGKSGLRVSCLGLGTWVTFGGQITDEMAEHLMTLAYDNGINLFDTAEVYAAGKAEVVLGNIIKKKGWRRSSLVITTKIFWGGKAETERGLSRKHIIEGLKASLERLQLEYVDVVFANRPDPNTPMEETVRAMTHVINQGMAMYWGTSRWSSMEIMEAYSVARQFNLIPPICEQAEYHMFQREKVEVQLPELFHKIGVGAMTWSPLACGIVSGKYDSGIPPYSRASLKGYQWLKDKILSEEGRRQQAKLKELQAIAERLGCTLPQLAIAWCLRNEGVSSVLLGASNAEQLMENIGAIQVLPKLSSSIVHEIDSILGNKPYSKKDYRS
# Dual specificity protein phosphatase 6 (Homo sapiens), sequence (Q16828 whole entry, looked up): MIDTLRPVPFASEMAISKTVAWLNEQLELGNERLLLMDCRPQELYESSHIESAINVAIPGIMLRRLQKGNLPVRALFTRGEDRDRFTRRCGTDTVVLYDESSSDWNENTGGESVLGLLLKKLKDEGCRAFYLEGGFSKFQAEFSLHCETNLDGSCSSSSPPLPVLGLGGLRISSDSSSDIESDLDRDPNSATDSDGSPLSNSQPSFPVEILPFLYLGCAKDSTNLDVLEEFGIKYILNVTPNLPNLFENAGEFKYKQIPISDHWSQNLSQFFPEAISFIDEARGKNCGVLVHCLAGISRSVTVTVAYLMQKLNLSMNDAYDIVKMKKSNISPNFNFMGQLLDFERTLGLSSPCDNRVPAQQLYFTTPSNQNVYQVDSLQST
# Alpha-2C adrenergic receptor (Homo sapiens), sequence (P18825 whole entry, looked up): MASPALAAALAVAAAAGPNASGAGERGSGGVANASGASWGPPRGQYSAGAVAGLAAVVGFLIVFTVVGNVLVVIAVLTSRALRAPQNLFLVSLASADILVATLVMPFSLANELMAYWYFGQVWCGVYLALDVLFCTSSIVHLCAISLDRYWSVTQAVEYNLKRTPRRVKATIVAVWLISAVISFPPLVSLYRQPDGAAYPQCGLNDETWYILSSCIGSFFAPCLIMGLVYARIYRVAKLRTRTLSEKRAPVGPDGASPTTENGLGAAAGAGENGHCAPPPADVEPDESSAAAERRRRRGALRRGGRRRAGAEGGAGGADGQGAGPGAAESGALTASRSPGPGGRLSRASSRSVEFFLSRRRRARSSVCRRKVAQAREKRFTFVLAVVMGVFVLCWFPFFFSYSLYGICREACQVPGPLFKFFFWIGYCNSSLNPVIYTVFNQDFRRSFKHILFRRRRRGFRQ
SMILES,cell count [1],inhibition [1],inhibition of aggregation [2],nuclei count [2],inhibition [3],nuclei count [3],"z-score [4, 13]","z-score [4, 14]","z-score [4, 15]",inhibition [5],fluorescence slope [6],NADPH fluorescence slope [7],slope [8],outcome [9],inhibition [10],inhibition [11],inhibition [12]
Cc1[nH]nc2c1C(CCc1ccccc1)C(C#N)=C(N)O2 (stereo not drawn),561,-10% (inactive),-13.6% (inactive),111%,-14.6% (inactive),115%,-1.62,-1.48,1.34,-9.7% (inactive),-0.498 (inactive),-3.1e-05 (inactive),0.00364 (inactive),inactive,2.48% (inactive),-8.58% (inactive),2.77% (inactive)
CCCOc1cccc(-c2nnc(N)s2)c1,605,-3.6% (inactive),-31.3% (inactive),108%,-83.5% (inactive),111%,0.352,-0.262,-0.207,-11.5% (inactive),-0.443 (inactive),-5.5e-05 (inactive),0.00934 (inactive),inactive,-3.59% (inactive),-30.1% (inactive),-65.7% (inactive)
C=CCn1c(SCC#N)nc2c(c1=O)C(C)(C)Cc1ccccc1-2,648,-0.1% (inactive),11.6% (inactive),107%,-30.9% (inactive),136%,1.4,0.411,-0.925,34.8% (inactive),-0.315 (inactive),-5.8e-06 (inactive),0.00525 (inactive),inactive,104% (active),-4.84% (inactive),6.72% (inactive)
CC1=C(c2ccc(Cl)cc2)[N+](=O)C(C)(C)N1[O-],523,-5.6% (inactive),8.9% (inactive),94.8%,-69.5% (inactive),124%,0.834,-1.84,0.735,6.04% (inactive),-0.408 (inactive),-7.3e-06 (inactive),0.00633 (inactive),inactive,21.6% (inactive),-0.683% (inactive),15.7% (inactive)
CCCCCC(=O)N1CC2(CC)CN(C(=O)CCCCC)CC(CC)(C1)C2=O,548,4.4% (inactive),26.5% (inactive),90%,-77.8% (inactive),117%,0.465,-0.132,-0.254,7.42% (inactive),-0.308 (inactive),-9.9e-07 (inactive),0.00431 (inactive),inactive,22.6% (inactive),3.77% (inactive),34.5% (inactive)
COc1cccc(-c2nnc3sc(C4CCCCC4)nn23)c1,569,-0.9% (inactive),42.2% (active),66.9%,-37.4% (inactive),130%,0.451,0.807,-1.36,-13.3% (inactive),-0.418 (inactive),-0.000116 (inactive),0.00489 (inactive),inactive,112% (active),28.7% (inactive),10.1% (inactive)
C(=C\c1ccccc1)/CN1CCN(C(c2ccccc2)c2ccccc2)CC1,635,-9.5% (inactive),-21.5% (inactive),107%,-95.1% (inactive),131%,0.835,-0.254,0.957,11.3% (inactive),-0.448 (inactive),-6.1e-05 (inactive),0.00492 (inactive),inactive,126% (active) and 125% (active),9.39% (inactive),26.9% (inactive)
C[C@]12CC[C@@H]3c4ccc(O)cc4CC[C@H]3[C@@H]1CC[C@@H]2OC(=O)CCC(=O)O,543,4.6% (inactive),-1.9% (inactive),91.7%,-5.8% (inactive),111%,-0.479,-0.845,2.04,5.79% (inactive),-0.519 (inactive),-3.4e-05 (inactive),0.0043 (inactive),inactive,-7.26% (inactive),15.4% (inactive),24% (inactive)
CCOC(=O)N1CCN(C(=O)c2cn(CC)c3cc(N4CCN(C)CC4)c(F)cc3c2=O)CC1,544,2.6% (inactive),15.1% (inactive),96%,-20.9% (inactive),121%,0.456,0.816,-1.34,-7.28% (inactive),-0.267 (inactive),1.3e-05 (inactive),0.00518 (inactive),inactive,15.7% (inactive),21.5% (inactive),21.4% (inactive)
CCOc1nc(-c2ccncc2)nc2ccccc12,416,5.6% (inactive),-55% (inactive),13.3%,-66.1% (inactive),116%,-2.21,-0.624,0.47,4.25% (inactive),-0.322 (inactive),3e-05 (inactive),0.00435 (inactive),inactive,39.6% (inactive),13.1% (inactive),16.5% (inactive)
CCC(C(=O)OCCN(CC)CC)c1ccccc1 (stereo not drawn),572,-11.1% (inactive),-9.9% (inactive),104%,-56.9% (inactive),130%,1.14,1.04,0.111,19.2% (inactive),-0.459 (inactive),-3.7e-05 (inactive),0.00422 (inactive),inactive,21.8% (inactive),8.3% (inactive),34.3% (inactive)
CCC(=O)Oc1ccc(/C(CC)=C(\CC)c2ccc(OC(=O)CC)cc2)cc1,550,-4.1% (inactive),3.5% (inactive),97.5%,-13.5% (inactive),127%,-0.723,0.714,1.03,3.45% (inactive),-0.443 (inactive),-5.7e-05 (inactive),0.00761 (inactive),inactive,9.5% (inactive),11.1% (inactive),42.9% (inactive)
C[C@]12CC[C@@H]3c4ccc(OC(=O)c5ccccc5)cc4CC[C@H]3[C@@H]1CC[C@@H]2O,623,1.2% (inactive),-35.3% (inactive),31.5%,-112% (inactive),133%,-1.91,0.276,-1.27,-6.41% (inactive),-0.467 (inactive),-8.1e-05 (inactive),0.00784 (inactive),inactive,5.46% (inactive),7.4% (inactive),33.1% (inactive)
Cn1c(=O)c2c3c(sc2n2c(SCC(=O)c4ccc(Cl)cc4)nnc12)COC(C)(C)C3,673,-9.1% (inactive),-12.3% (inactive),105%,2.7% (inactive),143%,-0.121,0.129,-1.03,-3.98% (inactive),-0.53 (inactive),-1.3e-05 (inactive),0.00419 (inactive),inactive,0.223% (inactive),6.06% (inactive),10.6% (inactive)
CC1=C(C)C(=O)C(CCCCC#CCCCC#CCO)=C(C)C1=O,531,4.4% (inactive),9.6% (inactive),95.5%,-112% (inactive),108%,0.752,-0.729,-1.42,19.2% (inactive),-0.452 (inactive),-2.1e-05 (inactive),0.00343 (inactive),inactive,-6.32% (inactive) and 57.1% (active),14.4% (inactive),32.8% (inactive)
CC(C)[N+](C)(CCOC(=O)C1c2ccccc2Oc2ccccc21)C(C)C,683,-4.8% (inactive),-28.8% (inactive),115%,-133% (inactive),138%,-0.466,-0.573,0.578,-2.46% (inactive),-0.487 (inactive),2.5e-06 (inactive),0.00524 (inactive),inactive,0.683% (inactive) and 0.468% (inactive),20.3% (inactive),39.4% (inactive)
O=C(O)c1cc(-c2ccccc2)nc2ccccc12,572,-5.1% (inactive),-4.1% (inactive),92.2%,-66.9% (inactive),121%,0.461,0.0575,-0.708,-0.493% (inactive),-0.459 (inactive),-5.4e-05 (inactive),0.00561 (inactive),inactive,-8.89% (inactive),5.39% (inactive),34.2% (inactive)
CCOC(=O)c1c(C)n(C)c2ccc(OC)c(NC(=O)CCN3CCSCC3)c12,476,3% (inactive),5.7% (inactive),112%,-134% (inactive),114%,-2.21,0.452,0.641,-9.66% (inactive),-0.464 (inactive),-6.9e-05 (inactive),0.00572 (inactive),inactive,4.14% (inactive),24.4% (inactive),28.3% (inactive)
CCC(=O)c1ccc(O)cc1,663,0.5% (inactive),-14% (inactive),101%,-19.7% (inactive),118%,-0.298,-0.183,0.759,19% (inactive),-0.496 (inactive),8.5e-06 (inactive),0.00491 (inactive),inactive,-6.67% (inactive),13.6% (inactive),5.36% (inactive)
